Giardia kill – Small Molecules that selectively kill Giardia lamblia: qHTS | AID 540267, 2011 | 340,000 tested, 0.15% active | activity change, % at 7.66 µM, hits read low | Giardia lamblia trophozoite viability; in the data active = activity change below about -80%; inconclusive = between about -30% and that limit;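 note: parasites exposed to compound for two days anaerobically before the ATP read; % is set by controls: 0 for no effect and ±100 for the full control effect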
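Anaerobic 48 hrs incubation at 37 deg C of 100 trophozoites/well with test compounds; ATPLite 1-Step luminescence, 15-30 min RT, reports cellular ATP as viability.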
RORg inh – qHTS for inhibitors of ROR gamma transcriptional activity; Nuclear receptor ROR-gamma (Mus musculus), P51450; Drosophila S2 Gal4-RORgamma UAS-luciferase reporter, 20 h; Potency, µM (top dose mostly 53.6 µM), inactives show at the highest dose activity change, negative = inhibition, actives largely listed as inhibitors; 310,000 tested, 5.4% active; AID 2551, 2010; note: potency is the fitted concentration of half-maximal effect; % is set by controls: 0 for no effect and ±100 for the full control effect; nearly all actives have a fitted effect of over 60% in size
Target sequence (P51450 whole entry, looked up, the tested form may be a part): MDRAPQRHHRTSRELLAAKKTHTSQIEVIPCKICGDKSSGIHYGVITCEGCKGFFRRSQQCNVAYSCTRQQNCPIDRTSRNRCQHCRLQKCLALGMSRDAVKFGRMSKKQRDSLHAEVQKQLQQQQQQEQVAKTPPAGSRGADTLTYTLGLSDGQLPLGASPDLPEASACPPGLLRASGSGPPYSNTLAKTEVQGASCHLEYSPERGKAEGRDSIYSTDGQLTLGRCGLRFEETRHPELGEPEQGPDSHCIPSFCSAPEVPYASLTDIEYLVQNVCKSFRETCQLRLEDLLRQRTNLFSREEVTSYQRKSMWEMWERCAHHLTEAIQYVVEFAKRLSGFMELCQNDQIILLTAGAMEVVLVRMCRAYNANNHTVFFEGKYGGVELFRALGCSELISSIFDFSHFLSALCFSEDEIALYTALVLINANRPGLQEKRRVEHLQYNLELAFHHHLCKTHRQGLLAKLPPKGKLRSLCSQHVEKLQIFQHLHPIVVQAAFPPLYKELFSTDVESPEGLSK
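Drosophila Schneider cells stably carrying a metallothionein-driven Gal4 DBD–ROR gamma fusion and a UAS-Photinus luciferase reporter were exposed to compound for 1 hr, then induced with copper sulfate (700 uM final) for 20 hr at ambient temperature before luminescence reading.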
p53 reactivation – qHTS assay for re-activators of p53 using a Luc reporter | Potency, µM (titrated, usually from 92.2 µM), without a hit: at the highest dose activity change, positive = activation, hits mostly activators | AID 504706, 2011 | 320,000 tested, 0.063% active | H1299 p53-A138V BP100-luciferase reporter, luminescence, 24 h; note: potency is the fitted concentration of half-maximal effect; % of control where 0% means no effect; nearly all actives have a fitted effect of over 45% in size
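p53-null H1299 cells stably carrying temperature-sensitive p53-A138V and a BP100-luciferase reporter were pinned with compounds (4-point, 1:5 series) and held 24 hrs at 37 deg C. Luminescence was read 10 min after detection reagent.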
BRCA1 expr act – qHTS Assay to Identify Small Molecule Activators of BRCA1 Expression. MCF7-BRCA1-FFLuc reporter, luminescence, 48 h; response scale: scaled: vehicle 0%, 10 µM genistein 100%. Potency, µM (top dose mostly 46.1 µM), for the others: top-dose activation, most hits filed as activators. 380,000 tested, 1.1% active. AID 624202, 2012; note: potency is the fitted concentration of half-maximal effect; nearly all actives have a fitted effect of over 80% in size
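Reporter cells (MCF7, BRCA1 promoter-firefly luciferase) received library compounds across a concentration series for 48 h. End-point luminescence was measured and concentration-effect curves derived after normalization.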
VP16 counter – VP16 counterscreen qHTS for inhibitors of ROR gamma transcriptional activity; Drosophila S2 Gal4-VP16 UAS-luciferase, luminescence, 20 h; 310,000 tested, 3.5% active; Potency, µM (top dose mostly 53.6 µM), inactives show at the highest dose activity, negative = inhibition, hits mostly inhibitors;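 note: Gal4-VP16 expression switched on by copper sulfate through the metallothionein promoter; potency is the fitted concentration of half-maximal effect; % is set by controls: 0 for no effect and ±100 for the full control effect; nearly all actives have a fitted effect of over 50% in size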
ELG1 DNA repair – qHTS screen for small molecules that inhibit ELG1-dependent DNA repair in human embryonic kidney (HEK293T) cells expressing luciferase-tagged ELG1. Potency, µM (doses to about 46.1 µM), for the others: top-dose activity change, negative = inhibition, usual class: inhibitors. HEK293T ELG1-luciferase reporter, luminescence, 16 h; DNA damage induced by 5-fluorouridine. 330,000 tested, 2.3% active; note: potency is the fitted concentration of half-maximal effect; % is set by controls: 0 for no effect and ±100 for the full control effect; nearly all actives have a fitted effect of over 55% in size
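Quantitative HTS, concentration-response format. 2,000 cells/well co-treated with 5-fluorouridine and compound, 16 hr in 5% CO2 at 37 °C; ONE-Glo luminescence read after 30 min.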
* = called active by the depositor; ? = inconclusive; nt = not tested or not shown. This is a sample that favours compounds with a hit; in the whole collection about 7.6% have one here. Unless noted, calls come from the whole dose curve; as a rule, active = well fitted curve in the direction sought with a large enough effect; inconclusive = small, poorly fitted or top-dose-only effect, or another doubt; inactive = no such curve, though single readings can be large; an effect the other way counts as inactive or inconclusive.

SMILES	Giardia kill	RORg inh	p53 reactivation	BRCA1 expr act	VP16 counter	ELG1 DNA repair
CCOC(=S)SCc1cn2cccc(C)c2n1	-11.8	14.1µM*	4.1%	-6.0%	-26.9%	7.8%
Nc1c(C(=O)N/N=C/c2cccnc2)oc2nc(-c3ccco3)cc(-c3ccco3)c12	-2.8	-1.5%	-5.0%	-30.0%	1.9%	2.91µM*
COc1cc(OC)cc(C(=O)NC(=S)NNC(=O)[C@H]2C[C@@H]2c2ccccc2)c1	-5.5	14.1µM*	6.8%	-45.7%	?	-24.1%
Cc1sc(NC(=O)/C=C/c2ccco2)c(C(=O)O)c1C	-9.8	-29.3%	4.7%	2.24µM*	-29.3%	?
CCOc1ccccc1Nc1nnc(SCC(=O)Nc2cccc(S(=O)(=O)NC3=NCCCCC3)c2)s1	-1.8	0.1%	-1.2%	-56.1%	-6.6%	18.4µM*
CC(C)N(C(=O)Nc1ccc2nsnc2c1)C(C)C	1.0	-11.2%	-12.5%	-31.6%	-20.2%	0.3%
CC(C)(C)C(=O)N(Cc1nc2ccccc2c(=O)[nH]1)Cc1cccs1	-10.8	?	5.3%	-3.2%	-5.9%	-4.6%
CSc1ncccc1C(=O)N1CCN(S(=O)(=O)c2ccccc2)CC1	-3.2	-9.7%	-3.3%	16.3%	11.2%	7.5%
COc1ccccc1NC(=S)NC(=O)Cc1ccccc1	23.5	nt	nt	0.0%	nt	nt
CCn1c(-c2cccn(Cc3ccc(Cl)cc3Cl)c2=O)n[nH]c1=S	-10.4	10µM*	0.4%	-31.2%	-16.8%	-15.2%
Cc1ccc(NC2Nc3cc(C)nn3S2)c(C)c1 (configuration not stated)	-9.6	3.55µM*	14.9%	?	?	?
O=C1N/C(=N\N=C\c2cccs2)SC1Cc1ccc(Cl)c(Cl)c1 (configuration not stated)	-5.4	0.447µM*	-2.6%	-36.2%	0.708µM*	-12.0%
COc1ccc(S(=O)(=O)N2CCN(C(=O)COc3ccc4c(C)cc(=O)oc4c3)CC2)cc1	4.6	42.5%	-2.1%	2.1%	-6.7%	?
N=c1c2c(n(Cc3cccc(Cl)c3)c3c1CCC3)CCCC2	4.6	?	-5.5%	-76.4%	-15.2%	?
O=C(Nc1cc(N2CCOCC2)ncn1)c1ccc(F)cc1	3.5	-2.8%	7.3%	-29.8%	-17.2%	?
CN(C)c1ccc(N=Cc2nc(-c3ccccc3)oc2OC(=O)c2cccc(Br)c2)cc1	-19.4	-0.8%	?	3.16µM*	?	?
CCOC(=O)c1ccc(NC(=O)CSc2nccn2C)cc1	0.7	13.2%	29.5%	83.1%	?	?
C/C(CC(=O)NC12CC3CC(CC(C3)C1)C2)=N\NC(=O)c1ccc(F)cc1	20.6	17.8µM*	9.2%	-1.9%	?	5.1%
Cc1cc(NC(=NC2CC2)c2ccccc2)n(-c2ccccc2)n1	15.0	-34.9%	-2.7%	-1.5%	-19.3%	0.0%
Cc1nc(NC(=O)CC(C)C)sc1-c1csc(Nc2ccc(Cl)cc2)n1	1.7	?	-3.1%	-82.4%	?	23.1µM*
O=C(CSCc1ccc(Br)cc1)N=Nc1c(O)[nH]c2ccccc12	2.7	-5.8%	10.9%	40.4%	-2.0%	19.3%
FC(F)(F)c1cnc2c(c1)[nH]c(=S)n2-c1ccc(Cl)cc1	-8.1	7.94µM*	-2.2%	-6.7%	?	16.4µM*
Cc1cccc(-n2ncc3c(NCc4cccnc4)ncnc32)c1	-29.8	25.1%	?	2.51µM*	-27.6%	?
Cc1nn(Cc2ccc(C(=O)Nc3ccccc3F)cc2)c(C)c1Cl	-19.9	-3.4%	3.1%	0.2%	-5.4%	?
Cc1cc(-c2nc3ccccc3c(=O)o2)ccc1[N+](=O)[O-]	-22.1	0.9%	?	?	-8.7%	?
SMILES	Giardia kill	RORg inh	p53 reactivation	BRCA1 expr act	VP16 counter	ELG1 DNA repair
CC(C(=O)O)c1ccc(C(=O)c2ccccc2)s1 (configuration not stated)	2.9	nt	9.7%	14.1µM*	nt	?
COc1cc(/C=C/C(=O)c2ccc([N+](=O)[O-])o2)ccc1O	-11.8	nt	-27.7%	-45.0%	nt	?
O=C(Nc1ccc2ccccc2n1)C1CCCCC1	8.3	6.7%	?	2.82µM*	-13.9%	?
CCOc1ccc(NC(=S)Nc2ccc(OCC)cc2)cc1	-3.8	10µM*	3.9%	21.1%	-29.9%	1.0%
CCOC(=O)C1CCN(C(=S)NC(=O)c2cccs2)CC1	3.7	5.62µM*	1.8%	31.7%	4.47µM*	-0.9%
COc1ccc(OC)c(CCNC(=O)CSc2ccsc2[N+](=O)[O-])c1	?	36.6%	14.0%	-8.9%	24.1%	3.7%
O=C(N/N=C/c1cccnc1)c1cc2ccccc2o1	-17.4	27.4%	14.8%	-35.0%	2.4%	27.2%
CC(C)n1c(=O)[nH]c(=O)n1C(C)C	10.2	nt	nt	-21.6%	nt	nt
COC(=O)C1=C(C)NC(=O)NC1c1ccc(-c2ccccc2Cl)o1 (configuration not stated)	10.2	?	6.3%	-51.6%	-5.0%	27.9%
S=C(NC1CCCC1)NC1CCCC1	4.3	2.51µM*	9.8%	-13.9%	?	-10.6%
NC(=O)c1cc2ccc(O)cc2oc1=Nc1ccccc1	-6.1	-32.7%	?	?	?	2.31µM*
c1ccc2sc(N3CCOCC3)nc2c1	24.0	4.2%	18.2%	8.91µM*	?	?
CC(C)NC(=O)N1CCCC2(CCN(C(=O)c3cccc(F)c3)CC2)C1	nt	10.1%	nt	nt	-6.9%	nt
COc1ccc(-n2cnnc2SCC(=O)Nc2cc(C(C)(C)C)nn2-c2ccccc2)cc1	-0.7	-2.3%	0.8%	-20.2%	2.8%	20.6µM*
c1ccc(NC2=Nc3cccc4cccc2c34)cc1	22.5	?	13.5%	-13.2%	?	?
O=C(c1cc(COc2ccc3ncccc3c2)on1)N1CCCCCC1	4.1	?	18.0%	46.7%	?	?
